From PubChem BioAssay (NCI)
Compounds without any hit were thinned out: in the full panel of roughly 79,000, 15% have a hit. A number with no mark means an inactive call. Calls of active or inactive are those of the source. Cut-off read from the data, not from the text of the source: active = growth inhibition above about 70%; inactive = the rest.

Assay: NCI Yeast Anticancer Drug Screen. Data for the mec2-1 strain (AID 157)
Conditions: S. cerevisiae mec2-1 strain, stronger effect = higher value
Description: Growth inhibition of yeast strains with defined genetic alterations is measured as a screen for potential anti-cancer activity. Selected strains with alterations in DNA damage repair or cell cycle control were exposed to compounds and growth inhibition was measured relative to vehicle treated controls. The strain used in this assay is mec2-1

[1] = at 5.0 µM (retest, dose inferred, filed as 0.5)
[2] = at 50.0 µM (retest, dose inferred, filed as 5.0)

Row | Compound | growth inhibition [1] [%] | growth inhibition [2] | growth inhibition (at 50.0 µM)
1 | Cc1ccc(/C=C2\CN(C)CC3=C2NC(=S)NC3c2ccc(C)cc2)cc1 (configuration not stated) | 18 | 54% | 4.2%
2 | CCCCCCCCCCCCCCCCCC(=O)OCC(O)COC(=O)CCCCCCCCCCCCCCCCC | 1 | -3% | 15.6%
3 | CCN(CC)CCCNc1c(O)cc(C)c2sc3ccccc3c(=O)c12 | 6 | 99% (active) | 99.2% (active)
4 | Clc1ccc(-c2nc3ccc(Cl)cc3[nH]2)cc1 | -3 | 88% (active) | 86.7% (active)
5 | CCCCNCCCCCCCCCCCl | 65 | 99% (active) | 96.5% (active)
6 | CNC(=S)N/N=C/c1nccc(-c2ccccc2)c1C | -2 | 96% (active) | 48.9%
7 | Cc1c(N)cc(I)cc1[N+](=O)[O-] | 9 | 7% | 4.2%
8 | CCOCCC(=O)NNc1ccccc1 | 0 | 36% | 6%
9 | COc1ccc2c(c1)C(=O)C(Br)CC2 (configuration not stated) | 12 | 99% (active) | 66.6%
10 | CCOc1c(Br)cc(Br)cc1/C=N/NS(=O)(=O)c1ccc(C)cc1 | 26 | 88% (active) | 74.5% (active)
11 | CC(=O)OC1CCC2(C)C3CCC4(C)C(C(C)CCCC(C)C)CCC4C3CCC23OC13C (configuration not stated) | -17 | 23% | 6.2%
12 | S=C(N/N=C(/c1ccccc1)c1ccccn1)Nc1cccc(Cl)c1 | 32 | 91% (active) | 3.3%
13 | O=C(CSC1=NNC2(C(=O)N1)c1ccccc1-c1ccccc12)NC(=S)Nc1ccccc1 | -15 | 90% (active) | 97% (active)
14 | Nc1ccccc1OCC(O)CN1CCN(Cc2ccccc2)CC1 (configuration not stated) | -4 | 15% | 41%
